Measurements taken from PMC12136788.
Numbering of substitutions follows the chain as printed. Whole data set: some 5,800 sequences, median “enrichment r” near 0.54, cut for the highest 2% near 16. Only a selection was taken, and the highest values are over-represented in it overall.

B1: chr2:99394746:99394872:+|CDS|ENSG00000158417|unk|FALSE|unique (ssRNA)
RNA: GGGAGUUCUACAGUCCGACGAUCGAUGUGAGAAUUGAACGAGAUGCACAAGAAAUGGCUGAUAGUUUAGGAGUUAGAAUUUUUAGUGCAGAAAUUAUUUAUCAUUUAUUUGAUGCCUUUACAAAAUAUAGACAAGACUACAAGCAACAGAGGAUUGAGCAUCA
B2: chr11:101890673:101891278:-|three_prime_utr|ENSG00000187151|control|control|control (ssRNA)
RNA: GGGAGUUCUACAGUCCGACGAUCGUAAUGCAAGUUCUACAAUGAUAAUAUAUUAAAGAUUUUUAAAAGUUUAUCUUUUCACUUAGUGUUUCAAACAUAUUAGGCAAAAUUUAACUGUAGAUGGCAUUUAGAUGUUAUGAGUUUCAACAGAGGAUUGAGCAUCA
B3: chr17:37686430:37687371:-|three_prime_utr|ENSG00000275410|control|control|control (ssRNA)
RNA: GGGAGUUCUACAGUCCGACGAUCUGCAAUUUCCCCUCUGUGUCCUCUCCCCUCUGCCCUGUAUAUAAUACUAAAGUGUCUAUUAGUUUUCUUUGUAAAGGUCAGAGUCAAAAUUUCAAAAGUGAUCUGUCCCCUCUCCCCUCACAACAGAGGAUUGAGCAUCA
B4: chr2:99394746:99394872:+|CDS|ENSG00000158417|unk|total|mutant (ssRNA)
RNA: B1 RNA with U62C, A63C, U67C, A68C, U74C, A75C, U83C, A84C, U128C, A129C
B5: chr15:49134392:49134529:-|CDS|ENSG00000166200|unk|FALSE|unique (ssRNA)
RNA: GGGAGUUCUACAGUCCGACGAUCAUAUUUGCUUUCCUAGACUGAUGAUGGAGAAGAUGAUCUGAAAAAAGGUACACAGUUAUUAGAAAUAUAUGCUUUGGAAAUUCAAAUGUACACAGCACAGAAAAAUAACAAAAAACUUAACAACAGAGGAUUGAGCAUCA
B6: chr5:72209348:72209524:+|3pUTR|ENSG00000131711|msi1_unk|total|mutant (ssRNA)
RNA: GGGAGUUCUACAGUCCGACGAUCUUAUGUCUUAUAAUCCUGCAUCACUUCUAUCCUAUCCAGUCAUAUCUAAUGCCGAAAAUCCGUUUCCAGUGAAAGUAAUAUGCCGUGCUUUUAUGAUAUUUGUGUGCAAUAUCCCCUCUUCAACAGAGGAUUGAGCAUCA
B7: chr5:24509697:24509799:-|CDS|ENSG00000040731|unk|FALSE|unique (ssRNA)
RNA: GGGAGUUCUACAGUCCGACGAUCACUCGACUAUGAGAGCCGAAGACUUUAUACUCUGAAAGUCGAAGCAGAAAACACCCAUGUAGAUCCCCGUUUUUAUUACCUAGGACCAUUUAAAGAUACUACCAUAGUGAAAAUCUCUAUCAACAGAGGAUUGAGCAUCA
B8: chr17:61865808:61865921:-|3pUTR|ENSG00000108506|unk|FALSE|unique (ssRNA)
RNA: GGGAGUUCUACAGUCCGACGAUCUUCUAUGAGAAUGAGUUUGUAGCUGUUUCAAAUCAUGAAGUGCAUAGUAUCACAUGUGAUAGAAUAUUUAUAACUUUUUAUUAGAUGCUUAAUGUUCAAUUAAGUAAUUUUGAUGUGAAACAACAGAGGAUUGAGCAUCA
B9: chr9:5123879:5124511:-|three_prime_utr|ENSG00000120210|control|control|control (ssRNA)
RNA: GGGAGUUCUACAGUCCGACGAUCCUGGUAAAUUGGAUUGCCAUAUGCAGAAGAAUGAAACUGGACCCAUAUUUAUCACCAUAUAGAAAAAUUAACUCGAUCGAUUACAGACUUAAAUGUAAGAUCUGAAACUAGAAAAAUACUCAACAGAGGAUUGAGCAUCA
B10: chr16:21983864:21984660:-|three_prime_utr|ENSG00000155714|control|control|control (ssRNA)
RNA: GGGAGUUCUACAGUCCGACGAUCAAAGAAAAUUGAGCUGGCAAAAGAUGAAUCUUUCACAAGCAGUGAUGAUAAUGAAAAUGUAGAUUUAGAUAAAAGACUUCAAUAUUAUAGAUAUCCGUGGUCAACUGUGCAUCACCCUGCCAACAGAGGAUUGAGCAUCA
B11: ENSG00000176244:stop:overlap|stop_codon|ENSG00000176244|stop_codon|NA|stop_codon (ssRNA)
RNA: GGGAGUUCUACAGUCCGACGAUCAAGAUGCGACGAGUGCCUAUAUUUCUAAAGCAAAGGAGCUGAUAGAAAAAUACGGAAUUUAGAAUACAGCAUAUGAGGAAUUUUUCCUUUUGAAGACUUCCAAAUGCUAUCAUGACCUAACAACAGAGGAUUGAGCAUCA
B12: chr5:72209348:72209524:+|3pUTR|ENSG00000131711|msi1_unk|FALSE|overlapping (ssRNA)
RNA: B6 RNA with C75U, C76A, C83U, C84A, C106U, C107A
B13: chr11:118751385:118751486:-|3pUTR|ENSG00000110367|msi1|FALSE|unique (ssRNA)
RNA: GGGAGUUCUACAGUCCGACGAUCUUGAAGUCUCUUCCCUUUCUACCCAGUACUCGAGCCCAGGGCUAGAAGUUGAAACUCACUAGUAAUGUUAAACACCAUUUUUUUUUUCUUUUUGGGGAGGAGUUGAUAUGCAACUGCAGUCAACAGAGGAUUGAGCAUCA
B14: chr4:173322470:173322571:+|3pUTR|ENSG00000109586|msi1|total|mutant (ssRNA)
RNA: GGGAGUUCUACAGUCCGACGAUCUGCCGCAUUCACUCCCUUACCUACUGGCAUUCCCAGUGCCCUCUGUCCAUACCUACUUCCCGGAUUGCAAAGGAGUCUUCCAACCCGAGAAAAAUUGUCCACUGACAUUUGGGAUUUACUCAACAGAGGAUUGAGCAUCA

Target: MSI1 full-length (mouse, UniProt Q61474 1-362)
Sequence (Q61474 whole entry): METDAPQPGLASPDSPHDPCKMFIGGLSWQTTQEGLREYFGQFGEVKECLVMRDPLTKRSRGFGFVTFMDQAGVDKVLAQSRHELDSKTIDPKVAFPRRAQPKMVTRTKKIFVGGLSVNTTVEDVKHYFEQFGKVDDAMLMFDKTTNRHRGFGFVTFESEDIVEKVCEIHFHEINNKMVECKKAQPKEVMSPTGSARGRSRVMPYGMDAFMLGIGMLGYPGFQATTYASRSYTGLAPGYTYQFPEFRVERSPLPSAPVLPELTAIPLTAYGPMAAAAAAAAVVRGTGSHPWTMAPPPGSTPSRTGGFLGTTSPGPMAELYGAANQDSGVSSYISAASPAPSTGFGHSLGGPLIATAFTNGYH
Test: nsRBNS (natural sequence RNA bind-n-seq); RBNS binding buffer (assumed for nsRBNS): 25 mM Tris pH 7.5, 150 mM KCl, 3 mM MgCl2, 0.01% Triton X-100, 500 ug/ml BSA, 20 U/ml SUPERase-In, 4 C; UNK is unkempt and MSI1 is Musashi-1; names of the RNAs are library labels; protein concentration not given here; high values mean tight binding

Row | Binder | binding signal
1 | B1 | 35 enrichment R
2 | B2 | 3.72 enrichment R
3 | B3 | 0.979 enrichment R
4 | B4 | 0.374 enrichment R
5 | B5 | 0.819 enrichment R
6 | B6 | 0.64 enrichment R
7 | B7 | 3.85 enrichment R
8 | B8 | 5.16 enrichment R
9 | B9 | 19.7 enrichment R
10 | B10 | 43.6 enrichment R
11 | B11 | 0.512 enrichment R
12 | B12 | 22.2 enrichment R
13 | B13 | 1.4 enrichment R
14 | B14 | 0.767 enrichment R
